The values that follow come from PubChem BioAssay (Tox21).

Inconclusive results are not listed. Calls of active or inactive are those of the source. Unless noted, calls follow the shape of the dose curve; as a rule, active = well fitted curve in the direction sought with a large enough effect in the repeat runs; inconclusive = weak or mixed curves; inactive = no such curve, though single readings can be large; an effect the other way counts as inactive or inconclusive.

Test [1] in a line: qHTS assay to identify small molecule antagonists of the glucocorticoid receptor (GR) signaling pathway - cell viability counter screen (AID 720693). Also: nearly all actives have a fitted effect of over 55% in size. Also: potency is read from the fitted curve at half-maximal effect. Background: In qHTS, concentration-response curves come from the screen itself.
Test [2] is described as follows: qHTS assay for identifying genotoxic compounds that show differential cytotoxicity against isogenic chicken DT40 cell lines with known DNA damage response pathways - wild type cell line (AID 743012). Also: nearly all actives have a fitted effect of over 60% in size. Also: potency is read from the fitted curve at half-maximal effect. The essentials:
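Wild type DT40, 300 cells/well, ~0.5 h settle at 37 C/5% CO2; compounds in DMSO added by pintool; 40 h at 37 C/5% CO2; CellTiter-Glo, 30 min RT; luminescence.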

Test [3] in a line: qHTS assay for identifying genotoxic compounds that show differential cytotoxicity against isogenic chicken DT40 cell lines with known DNA damage response pathways - Rad54/Ku70 mutant cell line (AID 743015). Also: nearly all actives have a fitted effect of over 60% in size. Also: potency is read from the fitted curve at half-maximal effect.
The target in test [4] is Androgen receptor (Homo sapiens) (UniProt P10275). Put plainly: qHTS assay to identify small molecule antagonists of the androgen receptor (AR) signaling pathway (AID 743035; active = well fitted inhibition curve with a large enough effect in the signal ratio in the repeat runs, not every such curve was filed as active; the % refers to the signal ratio; also: potency is read from the fitted curve at half-maximal effect). The essentials:
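Fluorescence from a beta-lactamase FRET substrate (LiveBLAzer B/G, 2 h, room temperature) measured inhibition of R1881-stimulated signaling in GeneBLAzer AR-UAS-bla HEK293 cells exposed to compound for 16 h at 37C.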

The target is the same in test [5]. Put plainly: qHTS assay to identify small molecule agonists of the androgen receptor (AR) signaling pathway using the MDA cell line (AID 743040; also: nearly all actives have a fitted effect of over 20% in size). The essentials:
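Cells plated, 5 h at 37C/0% CO2; compound or DMSO pinned; 16 h at 37C; ONE-Glo added; luminescence measured after 30 min at room temperature. Reporter line: MDA-kb2 with MMTV-luciferase responsive to AR and GR.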

The nature of test [6]: qHTS assay to identify small molecule antagonists of the androgen receptor (AR) signaling pathway using the MDA cell line - cell viability counter screen (AID 743041; also: nearly all actives have a fitted effect of over 45% in size). Summed up:
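Cells were plated at 3,000 per well and left 5 h. Compounds in DMSO were then pinned in, followed by R1881. After 16 h at 37C, CellTiter-Fluor fluorescence gave viability.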

Test [7] addresses Androgen receptor (Homo sapiens) (UniProt P10275). Put plainly: qHTS assay to identify small molecule antagonists of the androgen receptor (AR) signaling pathway using the MDA cell line (AID 743042; also: nearly all actives have a fitted effect of over 55% in size; also: potency is read from the fitted curve at half-maximal effect). Summed up: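 Antagonist mode: compounds plus R1881 agonist added to MDA-kb2 AR-luc cells, incubated 16 h at 37C. Luciferase reporter luminescence quantified, with multiplexed CellTiter-Fluor readout for cell viability.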

The nature of test [8]: qHTS assay to identify small molecule antagonists of the androgen receptor (AR) signaling pathway - cell viability counter screen (AID 743033; also: nearly all actives have a fitted effect of over 45% in size).
A short description of test [9]: qHTS assay for identifying genotoxic compounds that show differential cytotoxicity against isogenic chicken DT40 cell lines with known DNA damage response pathways - Rev3 mutant cell line (AID 743014). Also: nearly all actives have a fitted effect of over 55% in size. Also: potency is read from the fitted curve at half-maximal effect.
Test [10] concerns the target Androgen receptor (Homo sapiens) (UniProt P10275). Put plainly: qHTS assay to identify small molecule agonists of the androgen receptor (AR) signaling pathway (AID 743036; active = well fitted activation curve with a large enough effect in the signal ratio in the repeat runs, with a control signal flat, not every such curve was filed as active; the % refers to the signal ratio). The essentials: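 Following a 4 h settling period, AR-UAS-bla HEK293 cells were dosed with compounds for 16 h at 37C. A 2 h room-temperature incubation with LiveBLAzer B/G FRET substrate preceded the fluorescence measurement.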

Chain of Androgen receptor (Homo sapiens) (P10275 whole entry, looked up): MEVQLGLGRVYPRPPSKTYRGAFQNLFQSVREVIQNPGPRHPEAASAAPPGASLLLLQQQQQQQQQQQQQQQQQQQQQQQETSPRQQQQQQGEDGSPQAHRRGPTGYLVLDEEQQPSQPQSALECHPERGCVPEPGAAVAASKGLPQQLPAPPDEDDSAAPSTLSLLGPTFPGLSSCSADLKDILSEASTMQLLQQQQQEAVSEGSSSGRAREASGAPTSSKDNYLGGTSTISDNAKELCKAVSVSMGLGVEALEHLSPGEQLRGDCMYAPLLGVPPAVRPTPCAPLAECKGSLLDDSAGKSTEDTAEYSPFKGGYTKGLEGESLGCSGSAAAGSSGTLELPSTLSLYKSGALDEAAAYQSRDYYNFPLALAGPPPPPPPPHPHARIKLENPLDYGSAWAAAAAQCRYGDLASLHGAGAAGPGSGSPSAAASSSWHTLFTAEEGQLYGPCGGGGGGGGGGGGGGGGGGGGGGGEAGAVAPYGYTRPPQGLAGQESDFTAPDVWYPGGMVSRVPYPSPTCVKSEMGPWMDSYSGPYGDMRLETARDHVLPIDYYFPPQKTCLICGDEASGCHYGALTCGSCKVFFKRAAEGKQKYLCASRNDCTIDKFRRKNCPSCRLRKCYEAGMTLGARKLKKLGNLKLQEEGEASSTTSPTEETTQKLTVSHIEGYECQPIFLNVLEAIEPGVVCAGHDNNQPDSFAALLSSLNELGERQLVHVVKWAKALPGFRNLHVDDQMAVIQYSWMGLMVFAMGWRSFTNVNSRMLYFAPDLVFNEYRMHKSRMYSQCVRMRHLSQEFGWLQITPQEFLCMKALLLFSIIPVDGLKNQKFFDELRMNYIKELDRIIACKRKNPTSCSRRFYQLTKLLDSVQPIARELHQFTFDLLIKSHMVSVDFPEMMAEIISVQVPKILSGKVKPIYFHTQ

Turning to `O=C1Cc2ccccc2N1c1c(Cl)cccc1Cl`, the Potency entry in [1] and in [6] was “inactive” throughout. Further, the Potency is 24.3 µM (active) in test [2], 27.3 µM (active) in test [3], 54.9 µM (active) in [4] and 61.1 µM (active) in test [7]. Besides, the compound was called inactive in test [5].
On to `Nc1cccc2c1CN(C1CCC(=O)NC1=O)C2=O` (stereo unspecified), for which the Potency result in [1], in test [2], in test [3], in test [8] and in test [6] was “inactive” in each case.
Regarding `CN(C)CCC=C1c2ccccc2C=Cc2ccccc21`, the Potency result in [1] and in test [6] was “inactive” each time. The Potency in [2] is 8.41 µM (active); in test [3], 10.6 µM (active).
On to `CC(=O)Nc1cc(S(=O)(=O)O)cc2cc(S(=O)(=O)O)c(N=Nc3ccccc3)c(O)c12`, for which the Potency entry in [1], in test [2], in test [3], in test [8] and in test [6] was “inactive” each time.
As to `CC(=O)OCC[N+](C)(C)C`, the Potency result in test [1], in [2], in [3], in test [8] and in test [6] was “inactive” each time.
`C=C(C)C(=O)OCCOCCOC(=O)C(=C)C`: the Potency result in test [1], in test [2], in test [3], in [8] and in test [6] was “inactive” throughout.
For the compound `CC(=O)Nc1ccc(C)cc1C`, the Potency result in [1], in test [9], in [8] and in test [6] was “inactive” each time.
On to `CC(C)Nc1cccnc1N1CCN(C(=O)c2cc3cc(NS(C)(=O)=O)ccc3[nH]2)CC1`, for which the Potency result in [1], in [9], in test [8] and in test [6] was “inactive” each time.
With `O=C=Nc1ccc(Cl)c(Cl)c1`, the Potency entry in test [1], in test [3], in test [8] and in [6] was “inactive” throughout.
Turning to `O=C1CCCCCCCCCCOCCCCO1`, the Potency entry in [1], in test [2] and in test [6] was “inactive” in each case.
With `Cc1cccc(O)c1N`, the Potency result in [1] and in test [8] was “inactive” each time.
`C=C(C)CCCC(C)CCO` (stereo unspecified): the Potency entry in [1], in test [8] and in test [6] was “inactive” in each case. The Potency in test [3] was 54.5 µM (active).
Turning to `O=C(/C=C/c1ccc(O)c(O)c1)O[C@@H]1C[C@@](OC(=O)/C=C/c2ccc(O)c(O)c2)(C(=O)O)C[C@@H](O)[C@@H]1O`, the Potency entry in test [1], in test [9], in [3], in test [8] and in test [6] was “inactive” throughout.
For the compound `N#CCc1ccc(Cl)cc1Cl`, the Potency result in [1], in test [3], in test [8] and in test [6] was “inactive” throughout.
Turning to `C[C@H]1c2cccc(O)c2C(O)=C2C(=O)[C@]3(O)C(O)=C(C(N)=O)C(=O)[C@@H](N(C)C)[C@@H]3[C@@H](O)[C@@H]21`, the Potency entry in test [1], in [8], in [4], in test [6] and in test [7] was “inactive” each time. Further, the compound was classed as inactive in test [5].
On to `CCCCC(CC)COP(=O)(O)O` (stereo unspecified), for which the Potency result in test [1], in test [9], in [3], in test [8] and in [6] was “inactive” throughout.
Regarding `Cc1cc(=O)c2c(O)c3c(O)cc(=O)c4c3c3c(cc(O)c1c23)C(C)(C)C=4O`, the results for the Potency in test [1] and in test [2] were 1.69 µM (active) and 0.944 µM (active), respectively. In addition, the Potency entry in test [8] and in test [6] was “inactive” each time.
Regarding `O=C(O)CCCCCCCCCCCBr`, the Potency entry in [1], in test [9], in [3], in test [8] and in test [6] was “inactive” throughout.
With `CCCCCC#CC(=O)OC`, the Potency result in test [1], in test [9], in [8] and in [6] was “inactive” each time.
For `O=C(OCC(O)CO)c1ccccc1Nc1ccnc2cc(Cl)ccc12` (stereo unspecified), the Potency result in test [1], in [9], in [8], in test [6] and in test [7] was “inactive” in each case. Moreover, the compound was called inactive in [10] and in test [5].
Take `Oc1c(I)cc(I)c2cccnc12`: the Potency result in test [1], in test [8] and in test [6] was “inactive” each time. Also, the Potency in [3] is 13.3 µM (active).
For the compound `C[C@@H](O)[C@H]1C(=O)N2C(C(=O)O)=C([C@H]3CCCO3)S[C@H]12`, the Potency entry in test [1], in test [3], in test [8], in test [4], in test [6] and in test [7] was “inactive” throughout. Further, the outcome in [10] and in test [5] was inactive.
Regarding `Cc1ccccc1N=C(N)Nc1ccccc1C`, the Potency result in [1], in test [8] and in [6] was “inactive” in each case. In addition, the Potency in [9] was 30.1 µM (active).
`CC(=O)[C@H]1[C@H](C#N)C[C@H]2[C@@H]3CC=C4C[C@@H](O)CC[C@]4(C)[C@H]3CC[C@@]21C`: the Potency result in test [1], in [8] and in [6] was “inactive” throughout. For the same compound, in test [2], the Potency is 37.1 µM (active).
For the compound `Nc1nc2ccc([N+](=O)[O-])cc2s1`, the Potency result in test [1], in test [8] and in test [7] was “inactive” throughout. The Potency in test [9] is 64.8 µM (active). Moreover, in [5], the call was inactive.
For the compound `CC(C)=CCC/C(C)=C/CC/C(C)=C/CCC(=O)OC/C=C(\C)CCC=C(C)C`, the Potency result in test [1], in test [9], in test [8] and in [6] was “inactive” throughout.
